This note sets out measurements from a collection of fitness landscapes (doi:10.1126/science.1257360).

Whole data set: some 140,000 sequences, median “enrichment ratio after two sorts for PhoP signalling” near 0, cut for the highest 2% near 11. The sample holds the highest values, similar sequences and a random draw of the others, so the mix is not that of the screen. Some results are limits rather than exact numbers.

B1: PhoQ; a variant is named by its letters at X, in order, P23837 (parent)
chain: MKKLLRLFFPLSLRVRFLLATAAVVLVLSLAYGMVALIGYSVSFDKTTFRLLRGESNLFYTLAKWENNKLHVELPENIDKQSPTMTLIYDENGQLLWAQRDVPWLMKMIQPDWLKSNGFHEIEADVNDTSLLLSGDHSIQQQLQEVREDDDDAEMTHSVAVNVYPATSRMPKLTIVVVDTIPVELKSSYMVWSWFIYVLSANLLLVIPLLWVAAWWSLRPIEALAKEVRELEEHNRELLNPATTRELTSLVRNLNRLLKSERERYDKYRTTLTDLTHSLKTPLXXLQXXLRSLRSEKMSVSDAEPVMLEQISRISQQIGYYLHRASMRGGTLLSRELHPVAPLLDNLTSALNKVYQRKGVNISLDISPEISFVGEQNDFVEVMGNVLDNACKYCLEFVEISARQTDEHLYIVVEDDGPGIPLSKREVIFDRGQRVDTLRPGQGVGLAVAREITEQYEGKIVAGESMLGGARMEVIFGRQHSAPKDE

The variants in this experiment derive from B1. Kind of experiment: enrichment ratio after two sorts for PhoP signalling (ratio (wild type AVST 3.29)); higher = more functional. Particulars: with PhoP (E. coli).
Turning to RMEF, the enrichment ratio was ≤ 0.25.
To THRH belongs ≤ 0.25.
To LFGG belongs ≤ 0.25.
As to SVRY, the enrichment ratio was ≤ 0.25.
On to VDCR, for which the enrichment ratio was ≤ 0.25.
Regarding PYWQ, the enrichment ratio is ≤ 0.25.
Consider KCCQ, for which the enrichment ratio is ≤ 0.25.
For SCIE, the enrichment ratio is ≤ 0.25.
Consider SCKQ, for which the enrichment ratio is ≤ 0.25.
As for SCCL, the enrichment ratio came to 18.7.
The value for SCCI was 9.92; that for SCCQ was 13.2; that for SCNE was ≤ 0.25.
The value for SCCK was 14.3; that for SCVL was 1.96; that for SCWM was ≤ 0.25.
To SCIL belongs 0.31.
On to SCCE, for which the enrichment ratio was found to be 13.9.
To QNII belongs ≤ 0.25; to YSFC, ≤ 0.25.
For the variant QFDM, the enrichment ratio is ≤ 0.25.
To MRHI belongs ≤ 0.25; to SCCG, 14.3; to SCNL, 0.751.
The value for SCRM was ≤ 0.25.
The value for SCGL was 13.6.
Consider KCCG, for which the enrichment ratio is ≤ 0.25.
The value for KYGL was ≤ 0.25; that for SCTM was 17.9.
As for SCGM, the enrichment ratio was determined as 9.65.
To SCGG belongs 11.1.
To IPCK belongs ≤ 0.25.
To NTGH belongs ≤ 0.25.
Regarding VHAE, the enrichment ratio was ≤ 0.25.
The value for RFHG was ≤ 0.25; that for GDAF was ≤ 0.25; that for THIS was ≤ 0.25.
To SATS belongs 14.2.
To SSLI belongs 18.9; to SFLI, 0.615; to AITY, 3.48.
For SSDK, the enrichment ratio was ≤ 0.25.
As for NNTY, the enrichment ratio was ≤ 0.25.
To SATC belongs 5.33; to AETY, 16; to HATY, ≤ 0.25.
Regarding SATD, the enrichment ratio was ≤ 0.25.
For TMTY, the enrichment ratio came to 12.9.
Take AHTY: the enrichment ratio was ≤ 0.25.
To IYRF belongs ≤ 0.25.
The value for VMFP was ≤ 0.25.
To EPNR belongs ≤ 0.25.
For LVNK, the enrichment ratio is ≤ 0.25.
Regarding AYMN, the enrichment ratio is ≤ 0.25.
Regarding SQGS, the enrichment ratio is 7.13.
For NISG, the enrichment ratio is ≤ 0.25.
For the variant NDHH, the enrichment ratio was ≤ 0.25.
As to TSTY, the enrichment ratio worked out at 11.6.
To FQTY belongs ≤ 0.25.
On to SQTY, for which the enrichment ratio stood at 8.07.
The value for KYTY was ≤ 0.25; that for SITY was 12.7; that for MMTY was ≤ 0.25.
Take TQTY: the enrichment ratio was 17.5.
To FSAY belongs ≤ 0.25; to LCTY, ≤ 0.25.
Take DHTY: the enrichment ratio was ≤ 0.25.
To TSAY belongs 11.6; to KSAY, 0.715; to HMAW, ≤ 0.25.
Consider ILRI, for which the enrichment ratio is ≤ 0.25.
DLNY: the enrichment ratio was ≤ 0.25.
The value for WPQA was ≤ 0.25; that for METY was 3.22; that for NVTY was ≤ 0.25.
Turning to NATY, the enrichment ratio is ≤ 0.25.
For the variant KSWY, the enrichment ratio was ≤ 0.25.
To TKWY belongs 12.9; to SATY, 12.7.
To KATY belongs ≤ 0.25; to SETY, 15.
To QETY belongs ≤ 0.25; to SSTY, 11.3; to KSTY, ≤ 0.25.
As to AKWY, the enrichment ratio is ≤ 0.25.
Take VMNQ: the enrichment ratio is ≤ 0.25.
Turning to KFEC, the enrichment ratio was ≤ 0.25.
Consider WKRY, for which the enrichment ratio is ≤ 0.25.
To SIGY belongs 14.3.
LCWY: the enrichment ratio was ≤ 0.25.
In the case of KYGY, the enrichment ratio is ≤ 0.25.
In the case of SLGY, the enrichment ratio was found to be 1.84.
To MMWY belongs ≤ 0.25; to TSWY, 14.1.
In the case of VGCD, the enrichment ratio is ≤ 0.25.
To QAVQ belongs ≤ 0.25.
Take NAGQ: the enrichment ratio is ≤ 0.25.
The value for MAMQ was ≤ 0.25; that for QAMQ was 44.4.
Take QAGD: the enrichment ratio is ≤ 0.25.
Consider FAMQ, for which the enrichment ratio amounted to 45.
The value for TPGQ was 16.
To QAMV belongs ≤ 0.25.
Turning to QPGQ, the enrichment ratio is ≤ 0.25.
For the variant FAVQ, the enrichment ratio was ≤ 0.25.
As for QAGQ, the enrichment ratio was 24.5.
The value for QGGQ was 8.17; that for KRHT was ≤ 0.25; that for IASQ was ≤ 0.25.
For FDMR, the enrichment ratio was ≤ 0.25.
On to HIEP, for which the enrichment ratio was ≤ 0.25.
Consider ITVA, for which the enrichment ratio was ≤ 0.25.
The value for SHRP was ≤ 0.25; that for NRKT was ≤ 0.25; that for GQLV was 7.76.
To SALF belongs 9.67; to KRAM, ≤ 0.25; to MDPE, ≤ 0.25.
As to EKES, the enrichment ratio is ≤ 0.25.
Consider ASHP, for which the enrichment ratio was ≤ 0.25.
With ASSQ, the enrichment ratio was 14.5.
For ASSS, the enrichment ratio is 11.9.
For the variant ASSR, the enrichment ratio is ≤ 0.25.
On to ASSK, for which the enrichment ratio was ≤ 0.25.
To ASKA belongs ≤ 0.25; to VWGF, ≤ 0.25.
In the case of SDHM, the enrichment ratio was ≤ 0.25.
To AQDN belongs ≤ 0.25; to PECQ, ≤ 0.25; to IETV, ≤ 0.25.
As for GVSF, the enrichment ratio was found to be 11.8.
The value for GYGF was ≤ 0.25; that for GVHF was ≤ 0.25; that for GNSF was 1.14.
Consider GVGF, for which the enrichment ratio was determined as 12.
Take GGGF: the enrichment ratio is ≤ 0.25.
The value for DDND was ≤ 0.25.
To QPHR belongs ≤ 0.25.
To FDYT belongs ≤ 0.25.
On to YIRR, for which the enrichment ratio is ≤ 0.25.
The value for KSHV was ≤ 0.25.
To THHV belongs ≤ 0.25.
For the variant MMWA, the enrichment ratio is ≤ 0.25.
To KSNF belongs ≤ 0.25; to FSCH, 0.442; to TSCH, 15.8.
To KSCH belongs ≤ 0.25.
For TSHV, the enrichment ratio turned out to be 13.7.
The value for MMNF was ≤ 0.25; that for KSWA was ≤ 0.25.
Consider TSNF, for which the enrichment ratio was found to be 16.1.
To TSWA belongs 15.4; to QSCS, ≤ 0.25.
To SYVA belongs ≤ 0.25.
